Among the data in PubChem BioAssay (EPA / NIEHS) are AC50 and outcome values, retold here.

Usually AC50 stands for the midpoint of the concentration-response curve, whichever way the signal moves.

The nature of experiment [1]: ATG_E_Box_CIS: Attagene CIS-FACTORIAL HepG2 Assay for human Enhancer Box (E-box) (AID 2282936). The note with it: HepG2 E-box cis-reporter transcription, actives raise or lower the signal. In short, it runs like this: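 E-box-driven reporter transcripts measured in transiently transfected HepG2 after 24 h exposure: RNA reverse-transcribed, PCR-amplified, fluorescently labelled, digested and resolved by capillary electrophoresis. Gain or loss relative to DMSO.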

Experiment [2] can be described thus: ATG_M_61_CIS: Attagene CIS-FACTORIAL HepG2 Assay for M61 Transcription Factor (Internal Marker) (AID 2282937). The note with it: HepG2 Attagene CIS-FACTORIAL M61 internal marker reporter; actives raise or lower the signal. In short, it runs like this: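 Using transiently transfected HepG2 liver cells, reporter transcript levels were assessed 24 h post-dosing by RT-PCR and capillary electrophoresis. Changes in either direction were fitted relative to DMSO controls.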

A short description of experiment [3]: ATG_EGR_CIS: Attagene CIS-FACTORIAL HepG2 Assay for human Early Growth Response 1 (EGR1) (AID 2282938). The settings on record: HepG2 Attagene CIS-FACTORIAL EGR reporter mRNA; actives raise or lower the signal. In short, it runs like this: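 Fluorescent capillary-electrophoresis signal of reporter cDNA fragments serves as read-out. HepG2 cells bear transiently transfected cis-promoter reporter units and are exposed 24 h; gain- or loss-of-signal is fitted against DMSO.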

The nature of experiment [4]: ATG_M_19_CIS: Attagene CIS-FACTORIAL HepG2 Assay for M19 Transcription Factor (Internal Marker) (AID 2282939). The settings on record: HepG2 Attagene CIS-FACTORIAL M19 internal marker reporter; actives raise or lower the signal. In short, it runs like this: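 HepG2, MRTU transient transfection, 24 h dosing. Total RNA → RT-PCR → 6-FAM primer extension → HpaI digest → CE fluorescence. Bidirectional curve fit, DMSO negative control.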

The nature of experiment [5]: ATG_Ets_CIS: Attagene CIS-FACTORIAL HepG2 Assay for human Erythroblast Transformation Specific (ETS) (AID 2282941). The settings on record: HepG2 ETS cis-reporter transcription, actives raise or lower the signal. In short, it runs like this: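 Cis-regulated reporter mRNA induction in HepG2 (transient transfection), 24 h exposure, RT-PCR plus capillary electrophoresis detection; DMSO serves as negative control and baseline.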

Experiment [6] addresses Hepatocyte nuclear factor 3-beta (Homo sapiens) (UniProt Q9Y261). Description: ATG_FoxA2_CIS: Attagene CIS-FACTORIAL HepG2 Assay for human Forkhead box A2 (FOXA2) (AID 2282942). The settings on record: HepG2 cis-reporter transcription factor activity, 24 h; actives raise or lower the signal. In short, it runs like this: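 Fluorescence signal of reporter cDNA fragments, separated by capillary electrophoresis, reflects endogenous transcription factor activity in transfected HepG2 after 24 h. Both increases and decreases fitted against DMSO.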

A short description of experiment [7]: ATG_FoxO_CIS: Attagene CIS-FACTORIAL HepG2 Assay for human Forkhead box O (FoxO) (AID 2282943). The settings on record: HepG2 Attagene cis-reporter, FoxO element, mRNA; actives raise or lower the signal. A digest of the protocol:
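Human hepatoma HepG2 cells carry transiently introduced reporter transcription units controlled by cis promoter elements. Chemical treatment lasted 24 h, and mRNA signal was compared with DMSO.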

Experiment [8] can be described thus: ATG_GATA_CIS: Attagene CIS-FACTORIAL HepG2 Assay for human GATA Binding Protein (AID 2282944). The note with it: HepG2 GATA cis-element reporter, Attagene multiplex mRNA; actives raise or lower the signal. A digest of the protocol:
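Cells: HepG2, transiently transfected with cis-regulated reporter transcription units. Exposure: 24 h. Detection: RT-PCR plus capillary electrophoresis of FAM-labeled fragments. Analysis: bidirectional, DMSO as baseline.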

Experiment [9] is described as follows: ATG_GLI_CIS: Attagene CIS-FACTORIAL HepG2 Assay for human Zinc Finger Protein GLI1 (AID 2282945). The settings on record: HepG2, Attagene cis-factorial reporter mRNA, GLI element; actives raise or lower the signal. A digest of the protocol:
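Bidirectional curve fits relative to DMSO, using reporter mRNA levels from RT-PCR plus capillary electrophoresis. Cells were HepG2 transiently carrying cis-regulated reporter constructs, harvested 24 h after dosing.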

Structures are written as SMILES. Activity calls are given as the source filed them. The calls were made as follows: active = hit-call score of the fitted dose curve at least 0.9, where 1 is the maximum; inactive = score below 0.9.

Chain of Hepatocyte nuclear factor 3-beta (Homo sapiens) (Q9Y261 whole entry, looked up, the tested form may be a part): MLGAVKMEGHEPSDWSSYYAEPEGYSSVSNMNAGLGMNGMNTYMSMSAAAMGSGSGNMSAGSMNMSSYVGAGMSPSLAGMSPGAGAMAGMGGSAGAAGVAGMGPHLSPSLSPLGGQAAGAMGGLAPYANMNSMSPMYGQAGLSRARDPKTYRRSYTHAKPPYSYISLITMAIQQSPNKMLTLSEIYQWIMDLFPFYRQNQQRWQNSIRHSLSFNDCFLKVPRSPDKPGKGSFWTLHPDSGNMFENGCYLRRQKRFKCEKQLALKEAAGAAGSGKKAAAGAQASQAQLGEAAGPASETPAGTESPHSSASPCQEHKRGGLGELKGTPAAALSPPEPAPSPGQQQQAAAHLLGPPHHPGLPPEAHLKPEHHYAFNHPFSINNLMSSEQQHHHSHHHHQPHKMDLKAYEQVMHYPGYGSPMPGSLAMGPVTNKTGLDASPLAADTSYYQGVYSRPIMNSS

Consider `O=C1c2ccccc2C(=O)c2c(O)ccc(O)c21`, for which, in experiment [1], the AC50 was 3.7 µM (active). Further, the call in experiment [2], in experiment [3], in experiment [4], in [5], in experiment [6] and in experiment [7] was inactive. Besides, the compound was classed as inactive in [8] and in [9].
Consider `N#Cc1ccc(CC(=O)c2cccc(C(F)(F)F)c2)cc1`, for which the AC50 in experiment [1] is 170 µM (active). Moreover, the result in experiment [2], in experiment [3], in [4], in experiment [5], in experiment [6] and in [7] was inactive. Besides, the result in experiment [8] and in [9] was inactive.
As for `C=CC(=C)CCCC(C)(C)OC(C)=O`, the result in experiment [1], in experiment [2], in experiment [3], in experiment [4], in experiment [5] and in [6] was inactive. Further, the call in experiment [7], in experiment [8] and in experiment [9] was inactive.
As to `COCCc1ccc(OCC(O)CNC(C)C)cc1` (stereo not drawn), the outcome in experiment [1], in experiment [2], in experiment [3], in experiment [4], in experiment [5] and in experiment [6] was inactive. Moreover, the result in experiment [7], in experiment [8] and in experiment [9] was inactive.
Turning to `CCCSc1ccc2nc(NC(=O)OC)[nH]c2c1`, the result in [1], in experiment [2], in experiment [3], in [4], in experiment [5] and in experiment [6] was inactive. Also, the compound was called inactive in experiment [7], in experiment [8] and in experiment [9].
`CCCCCCOC(=O)CCC`: the outcome in [1], in [2], in experiment [3], in experiment [4], in [5] and in experiment [6] was inactive. In addition, the outcome in experiment [7], in experiment [8] and in [9] was inactive.
On to `O=c1c(O)c(-c2ccc(O)cc2)oc2cc(O)cc(O)c12`, for which the outcome in experiment [1], in experiment [2], in experiment [3], in [4], in experiment [5] and in [6] was inactive. Further, the call in experiment [7], in experiment [8] and in [9] was inactive.
As to `C=COCCOCCOC=C`, the outcome in experiment [1], in experiment [2], in experiment [3], in experiment [4], in experiment [5] and in experiment [6] was inactive. For the same compound, the outcome in [7], in [8] and in experiment [9] was inactive.
In the case of `c1ccc2[nH]cnc2c1`, the result in experiment [1], in experiment [2], in experiment [3], in experiment [4], in [5] and in experiment [6] was inactive. In addition, the result in experiment [7], in experiment [8] and in experiment [9] was inactive.
For the compound `COc1ccc(CCO)cc1`, the outcome in experiment [1], in experiment [2], in [3], in experiment [4], in experiment [5] and in experiment [6] was inactive. Moreover, the result in experiment [7], in [8] and in experiment [9] was inactive.
As to `O=C(CC(=O)c1ccccc1)c1ccccc1`, the AC50 is 42.5 µM (active) in experiment [1], 100 µM (active) in experiment [3], 171 µM (active) in experiment [8] and 157 µM (active) in experiment [9]. In addition, the compound was classed as inactive in experiment [2], in [4], in experiment [5], in experiment [6] and in experiment [7].
Turning to `C[Si](C)(C)O[Si](C)(C)C`, the outcome in experiment [1], in experiment [2], in [3], in [4], in experiment [5] and in [6] was inactive. Moreover, the call in experiment [7], in experiment [8] and in experiment [9] was inactive.
As for `CC(C)(C)c1ccc(C(=O)O)cc1`, the result in [1], in experiment [2], in experiment [3], in [4], in experiment [5] and in experiment [6] was inactive. Moreover, the call in [7], in experiment [8] and in experiment [9] was inactive.
Turning to `CC1(C)C2=CCCC(C)(C)[C@]23CC[C@H]1C3`, the result in [1], in [2], in [3], in experiment [4], in experiment [5] and in [6] was inactive. For the same compound, the compound was called inactive in experiment [7], in experiment [8] and in experiment [9].
`CN(C)c1cccc(O)c1`: the outcome in experiment [1], in experiment [2], in experiment [3], in experiment [4], in experiment [5] and in [6] was inactive. Moreover, the compound was called inactive in [7], in experiment [8] and in [9].
On to `CS(C)=O`, for which the result in experiment [1], in [2], in experiment [3], in experiment [4], in experiment [5] and in experiment [6] was inactive. Also, the result in experiment [7], in experiment [8] and in [9] was inactive.
Consider `CC(C)(C)C1=CC(=O)C(C(C)(C)C)=CC1=O`, for which the result in experiment [1], in experiment [2], in experiment [4] and in experiment [6] was inactive. In addition, the AC50 in [3] is 50 µM (active); in [5] it was 36.6 µM (active); in experiment [7], 50 µM (active); in [8], 68.3 µM (active); in experiment [9], 81.7 µM (active).
As to `CCc1cc(Cc2cc(CC)cc(C(C)(C)C)c2O)c(O)c(C(C)(C)C)c1`, the result in [1], in [2], in experiment [4], in [5], in experiment [6] and in experiment [7] was inactive. The compound was classed as inactive in experiment [8]. For the same compound, the AC50 is 18.5 µM (active) in experiment [3] and 17.1 µM (active) in [9].
Turning to `CCCC(C)C(O)CC` (stereo not drawn), the outcome in [1], in experiment [2], in experiment [3], in experiment [4], in experiment [5] and in experiment [6] was inactive. For the same compound, the compound was classed as inactive in [7], in experiment [8] and in experiment [9].
`OCCOCCN1CCN(C2=Nc3ccccc3Sc3ccccc32)CC1`: the result in experiment [1], in experiment [2], in experiment [3], in experiment [4], in experiment [5] and in experiment [6] was inactive. Also, the compound was called inactive in [7], in [8] and in experiment [9].
Take `COc1cc(CCC(C)=O)ccc1O`: the outcome in experiment [1], in experiment [2], in experiment [3], in experiment [4], in experiment [5] and in [6] was inactive. In addition, the result in experiment [7], in experiment [8] and in experiment [9] was inactive.
Regarding `COCCOCCOCCO`, the result in experiment [1], in [2], in experiment [3], in experiment [4], in experiment [5] and in experiment [6] was inactive. For the same compound, the compound was called inactive in [7], in experiment [8] and in [9].
Turning to `CC(=O)O[C@H]1C[C@@H]2CC[C@@]1(C)C2(C)C`, the result in experiment [1], in experiment [2], in [3], in experiment [4], in [5] and in [6] was inactive. For the same compound, the result in experiment [7], in experiment [8] and in experiment [9] was inactive.
As to `O=C1CCCC=CCCCCCCCCCC1`, the outcome in experiment [1], in experiment [2], in experiment [3], in experiment [4], in experiment [5] and in experiment [6] was inactive. The compound was called inactive in experiment [7], in experiment [8] and in experiment [9].
As for `CCCOCCO`, the outcome in experiment [1], in experiment [2], in [3], in experiment [4], in [5] and in [6] was inactive. Moreover, the compound was called inactive in experiment [7], in [8] and in experiment [9].
Take `CCCC(=O)OC(C)(C)Cc1ccccc1`: the result in experiment [1], in [2], in experiment [3], in [4], in experiment [5] and in experiment [6] was inactive. Besides, the compound was classed as inactive in [7], in experiment [8] and in experiment [9].
On to `NC(=S)NNC(N)=S`, for which the result in experiment [1], in experiment [2], in experiment [3], in experiment [4], in [5] and in experiment [6] was inactive. Also, the result in [7], in experiment [8] and in experiment [9] was inactive.
